Experimental data from the supplement of paper PMC10849652.
About 7,900 targets were measured; listed, in parts, are those with a hit and a random draw of the rest. About 0.6% of all pairs of compound and target were hits.

Experiments:
Experiment in all cases: log2 fold change, soluble protein after heating vs DMSO (PISA); higher = thermal stabilisation; K562 cells, 10 uM, 30 min; active = over 0.2 and 3.5 SD of the protein, either way, in both replicates (recomputed)
[1] = compound: CC1=C(C=C(C=C1)NC(=O)C2=CC(=CC=C2)C(C)(C)C#N)NC3=CC4=C(C=C3)N=CN(C4=O)C
Procedure, shortened: (§1)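 K562 cells at 2×10^6 cells/mL were given 10 μM compound for 30 min. Aliquots then went through 3 min of heating across 48°C-58°C, were pooled, and were extracted in PBS with 0.5% NP-40 at 4°C, and the supernatant after 21,000xg for 90 min was quantified by TMTpro 16plex LC-MS/MS with channel sums equalised. Thermal stability relative to control samples, from duplicates, is given as log2 fold change.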

[2] = compound: CC1=C(C=C(C=C1)NC(=O)C2=CC(=CC=C2)N(C)C)NC(=O)C3=CC=C(C=C3)O
Procedure, shortened: as §1

[3] = compound: CC1=CC=C(C=C1)SC2=C3C=C(SC3=CN=C2)C(=O)N
Procedure, shortened: as §1

[4] = compound: CC1=NC(=CC=C1)C2=C(N=C(N2)C(C)(C)C)C3=CC4=NC=CN=C4C=C3
Procedure, shortened: as §1

Nexturastat A = compound: CCCCN(Cc1ccc(C(=O)NO)cc1)C(=O)Nc1ccccc1 [Nexturastat A]
Procedure, shortened: as §1

vemurafenib = compound: CCCS(=O)(=O)Nc1ccc(F)c(C(=O)c2c[nH]c3ncc(-c4ccc(Cl)cc4)cc23)c1F [vemurafenib]
Procedure, shortened: as §1

[5] = compound: CCCS(=O)(=O)Nc1ccc(F)c(C(=O)c2c[nH]c3ncc(Cl)cc23)c1F
Procedure, shortened: as §1

[6] = compound: CCCc1cc(C)[nH]c(=O)c1CNC(=O)c1cc(-c2ccnc(N3CCN(C)CC3)c2)cc2c1cnn2C(C)C
Procedure, shortened: as §1

givinostat = compound: CCN(CC)Cc1ccc2cc(COC(=O)Nc3ccc(C(=O)NO)cc3)ccc2c1 [givinostat]
Procedure, shortened: as §1

barasertib = compound: CCN(CCCOc1ccc2c(Nc3cc(CC(=O)Nc4cccc(F)c4)[nH]n3)ncnc2c1)CCOP(=O)(O)O [barasertib]
Procedure, shortened: as §1

Measured: log2 fold change

TIPRL (UniProt O75663)
inactive: [1] 0.011 | [2] -0.017 | [3] 0.007 | [4] 0.013 | Nexturastat A -0.05 | vemurafenib 0.022 | [5] 0.046 | [6] 0.02 | givinostat 0.032 | barasertib -0.007

SLC6A6 (UniProt P31641)
Sequence of UniProt P31641 (P31641 whole entry, looked up): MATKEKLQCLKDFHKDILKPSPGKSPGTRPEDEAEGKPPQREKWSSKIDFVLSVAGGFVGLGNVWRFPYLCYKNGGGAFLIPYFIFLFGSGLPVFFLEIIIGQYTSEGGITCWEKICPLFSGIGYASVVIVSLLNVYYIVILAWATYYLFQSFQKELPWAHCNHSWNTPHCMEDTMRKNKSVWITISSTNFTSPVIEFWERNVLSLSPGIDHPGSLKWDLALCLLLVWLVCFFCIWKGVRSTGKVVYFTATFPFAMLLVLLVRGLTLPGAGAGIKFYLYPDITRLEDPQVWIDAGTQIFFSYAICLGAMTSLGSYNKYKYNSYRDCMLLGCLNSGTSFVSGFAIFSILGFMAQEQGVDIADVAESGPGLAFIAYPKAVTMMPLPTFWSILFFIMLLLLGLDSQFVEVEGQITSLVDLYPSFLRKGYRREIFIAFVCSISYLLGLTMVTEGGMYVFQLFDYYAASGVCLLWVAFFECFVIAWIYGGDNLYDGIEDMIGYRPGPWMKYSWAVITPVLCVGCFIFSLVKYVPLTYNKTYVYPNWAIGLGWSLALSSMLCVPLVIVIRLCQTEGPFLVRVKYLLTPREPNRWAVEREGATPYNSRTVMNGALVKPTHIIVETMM
inactive: [1] 0.017 | [2] 0.014 | [3] 0.011 | [4] 0.028 | Nexturastat A -0.062 | vemurafenib 0.066 | [5] -0.01 | [6] -0.176 | givinostat 0.014 | barasertib -0.018

SRC isoform 2 (UniProt P12931)
inactive: [1] -0.006 | [2] 0.022 | [3] -0.016 | [4] -0.06 | Nexturastat A -0.075 | vemurafenib 0.068 | [5] 0.069 | [6] -0.06 | givinostat -0.091 | barasertib -0.01

STXBP2 isoform 3 (UniProt Q15833)
inactive: [1] 0 | [2] -0.042 | [3] 0.036 | [4] -0.017 | Nexturastat A 0.128 | vemurafenib 0.155 | [5] 0.032 | [6] 0.063 | givinostat 0.125 | barasertib 0.068

STXBP5 (UniProt Q5T5C0)
inactive: [1] -0.021 | [2] -0.041 | [3] -0.007 | [4] -0.006 | Nexturastat A -0.002 | vemurafenib -0.038 | [5] 0.013 | [6] -0.006 | givinostat 0.022 | barasertib -0.004

SSX2 (UniProt Q16385)
active: Nexturastat A -0.254
inactive: [1] 0.021 | [2] -0.013 | [3] 0.011 | [4] 0.073 | vemurafenib 0.046 | [5] 0.035 | [6] -0.016 | givinostat -0.099 | barasertib 0.018

TM9SF2 (UniProt Q99805)
inactive: [1] 0.056 | [2] -0.009 | [3] -0.005 | [4] -0.001 | Nexturastat A -0.039 | vemurafenib -0.03 | [5] 0.018 | [6] -0.004 | givinostat -0.019 | barasertib 0.035

ST3GAL2 (UniProt Q16842)
Sequence of UniProt Q16842 (Q16842 whole entry, looked up): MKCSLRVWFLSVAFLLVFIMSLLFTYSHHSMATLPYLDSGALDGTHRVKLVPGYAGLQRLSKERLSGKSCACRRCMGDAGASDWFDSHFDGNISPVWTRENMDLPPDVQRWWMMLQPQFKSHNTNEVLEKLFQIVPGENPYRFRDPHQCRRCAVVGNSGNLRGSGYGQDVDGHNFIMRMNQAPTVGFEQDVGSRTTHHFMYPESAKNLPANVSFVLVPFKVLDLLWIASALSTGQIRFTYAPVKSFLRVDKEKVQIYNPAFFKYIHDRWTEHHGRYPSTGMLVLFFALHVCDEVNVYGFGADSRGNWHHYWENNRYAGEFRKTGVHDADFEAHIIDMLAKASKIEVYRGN
inactive: [1] 0.064 | [2] -0.054 | [3] -0.216 | [4] 0.066 | Nexturastat A -0.012 | vemurafenib -0.032 | [5] -0.013 | [6] 0.212 | givinostat 0.078 | barasertib 0.112

SPR (UniProt P35270)
inactive: [1] 0.103 | [2] -0.003 | [3] 0.063 | [4] -0.043 | Nexturastat A -0.069 | vemurafenib -0.019 | [5] 0.019 | [6] 0.009 | givinostat -0.004 | barasertib -0.076

SLC30A7 (UniProt Q8NEW0)
inactive: [1] -0.03 | [2] 0.003 | [3] 0.03 | [4] -0.072 | Nexturastat A -0.108 | vemurafenib 0.072 | [5] -0.019 | [6] -0.148 | givinostat 0.081 | barasertib 0.032

SUN2 (UniProt Q9UH99)
inactive: [1] 0.023 | [2] 0.001 | [3] -0.017 | [4] -0.025 | Nexturastat A 0.005 | vemurafenib -0.026 | [5] 0.015 | [6] 0.013 | givinostat 0.005 | barasertib -0.012

SPAST (UniProt Q9UBP0)
Sequence of UniProt Q9UBP0 (Q9UBP0 whole entry, looked up): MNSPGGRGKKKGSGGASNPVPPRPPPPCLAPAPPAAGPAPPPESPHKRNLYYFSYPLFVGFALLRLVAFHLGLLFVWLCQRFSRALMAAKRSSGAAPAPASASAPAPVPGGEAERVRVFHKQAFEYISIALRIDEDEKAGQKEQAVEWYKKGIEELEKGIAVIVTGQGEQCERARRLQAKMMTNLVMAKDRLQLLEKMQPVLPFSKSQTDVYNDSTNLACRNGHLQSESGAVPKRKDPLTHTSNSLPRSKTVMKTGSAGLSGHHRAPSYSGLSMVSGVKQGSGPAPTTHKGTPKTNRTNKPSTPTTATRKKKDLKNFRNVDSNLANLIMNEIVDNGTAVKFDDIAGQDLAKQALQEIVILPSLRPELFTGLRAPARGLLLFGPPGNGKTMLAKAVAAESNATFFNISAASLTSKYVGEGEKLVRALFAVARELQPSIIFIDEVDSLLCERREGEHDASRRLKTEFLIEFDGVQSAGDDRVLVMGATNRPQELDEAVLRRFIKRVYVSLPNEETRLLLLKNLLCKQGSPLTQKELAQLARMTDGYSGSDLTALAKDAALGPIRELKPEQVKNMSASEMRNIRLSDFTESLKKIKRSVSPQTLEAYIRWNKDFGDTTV
inactive: [1] -0.032 | [2] -0.05 | [3] 0.049 | [4] 0.029 | Nexturastat A -0.047 | vemurafenib 0.068 | [5] 0.021 | [6] 0.062 | givinostat 0.074 | barasertib 0.045

SNRPD3 (UniProt P62318)
inactive: [1] -0.03 | [2] 0.031 | [3] -0.048 | [4] -0.079 | Nexturastat A -0.023 | vemurafenib -0.015 | [5] -0.102 | [6] -0.126 | givinostat 0 | barasertib -0.039

TBC1D5 isoform 2 (UniProt Q92609)
Sequence of UniProt Q92609 (Q92609 whole entry, looked up): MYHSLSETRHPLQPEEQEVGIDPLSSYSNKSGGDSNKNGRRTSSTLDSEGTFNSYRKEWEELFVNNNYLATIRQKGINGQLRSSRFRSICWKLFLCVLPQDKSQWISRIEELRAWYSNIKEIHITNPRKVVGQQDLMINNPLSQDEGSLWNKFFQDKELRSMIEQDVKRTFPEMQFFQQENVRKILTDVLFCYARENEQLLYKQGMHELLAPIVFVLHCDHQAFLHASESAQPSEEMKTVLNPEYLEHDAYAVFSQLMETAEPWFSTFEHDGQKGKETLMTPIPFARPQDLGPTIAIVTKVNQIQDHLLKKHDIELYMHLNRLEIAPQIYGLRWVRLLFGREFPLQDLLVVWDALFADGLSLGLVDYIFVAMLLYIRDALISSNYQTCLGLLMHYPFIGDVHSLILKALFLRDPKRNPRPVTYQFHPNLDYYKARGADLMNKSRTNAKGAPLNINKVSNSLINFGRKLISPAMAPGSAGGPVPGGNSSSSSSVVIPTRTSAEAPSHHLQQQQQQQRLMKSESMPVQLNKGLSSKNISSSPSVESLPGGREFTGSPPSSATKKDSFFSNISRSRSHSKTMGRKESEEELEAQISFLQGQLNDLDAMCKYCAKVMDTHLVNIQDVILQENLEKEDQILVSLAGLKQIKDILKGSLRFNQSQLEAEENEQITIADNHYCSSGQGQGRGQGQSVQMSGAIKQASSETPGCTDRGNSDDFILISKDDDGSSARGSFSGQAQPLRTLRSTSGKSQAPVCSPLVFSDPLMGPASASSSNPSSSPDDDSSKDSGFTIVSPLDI
inactive: [1] -0.051 | [2] -0.048 | [3] -0.013 | [4] 0.018 | Nexturastat A 0.01 | vemurafenib 0.048 | [5] 0.112 | [6] -0.033 | givinostat 0.049 | barasertib 0.022

SMAD2 (UniProt Q15796)
inactive: [1] 0.036 | [2] -0.034 | [3] 0.01 | [4] 0.052 | Nexturastat A -0.382 | vemurafenib -0.016 | [5] 0.04 | [6] -0.027 | givinostat 0.047 | barasertib 0.047

SLC25A4 (UniProt P12235)
active: Nexturastat A -0.228
inactive: [1] 0.041 | [2] 0.029 | [3] 0.073 | [4] 0.017 | vemurafenib -0.028 | [5] -0.02 | [6] -0.032 | givinostat -0.049 | barasertib -0.009

SUMO1 (UniProt P63165)
inactive: [1] -0.064 | [2] -0.045 | [3] 0.4 | [4] 0.024 | Nexturastat A -0.142 | vemurafenib -0.051 | [6] -0.071 | givinostat -0.172 | barasertib -0.055
active: [5] 0.657

SP1 (UniProt P08047)
inactive: [1] 0.023 | [2] -0.068 | [3] -0.067 | [4] -0.033 | Nexturastat A 0.034 | vemurafenib -0.017 | [5] -0.069 | [6] -0.018 | givinostat -0.114 | barasertib 0.011

SSB (UniProt P05455)
Sequence of UniProt P05455 (P05455 whole entry, looked up): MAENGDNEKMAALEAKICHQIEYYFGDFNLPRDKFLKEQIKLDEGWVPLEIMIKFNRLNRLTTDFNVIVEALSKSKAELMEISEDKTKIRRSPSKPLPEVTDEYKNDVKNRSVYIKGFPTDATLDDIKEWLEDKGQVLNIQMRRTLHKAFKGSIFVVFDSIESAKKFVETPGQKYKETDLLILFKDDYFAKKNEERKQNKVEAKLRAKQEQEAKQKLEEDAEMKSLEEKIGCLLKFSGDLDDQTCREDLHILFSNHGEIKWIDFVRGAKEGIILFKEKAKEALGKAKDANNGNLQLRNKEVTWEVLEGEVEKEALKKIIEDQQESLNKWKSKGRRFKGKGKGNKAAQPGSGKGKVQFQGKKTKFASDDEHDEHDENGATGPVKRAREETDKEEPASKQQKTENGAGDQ
inactive: [1] -0.02 | [2] 0.024 | [3] -0.026 | [4] 0.024 | Nexturastat A 0.019 | vemurafenib -0.003 | [5] 0.003 | [6] 0.036 | givinostat -0.175 | barasertib 0.074

SLC25A36 (UniProt Q96CQ1)
active: vemurafenib -0.297
inactive: [1] 0.044 | [2] 0.008 | [3] -0.172 | [4] -0.048 | Nexturastat A 0.016 | [5] 0.016 | [6] -0.067 | givinostat 0.115 | barasertib -0.011

TGFBRAP1 (UniProt Q8WUH2)
Sequence of UniProt Q8WUH2 (Q8WUH2 whole entry, looked up): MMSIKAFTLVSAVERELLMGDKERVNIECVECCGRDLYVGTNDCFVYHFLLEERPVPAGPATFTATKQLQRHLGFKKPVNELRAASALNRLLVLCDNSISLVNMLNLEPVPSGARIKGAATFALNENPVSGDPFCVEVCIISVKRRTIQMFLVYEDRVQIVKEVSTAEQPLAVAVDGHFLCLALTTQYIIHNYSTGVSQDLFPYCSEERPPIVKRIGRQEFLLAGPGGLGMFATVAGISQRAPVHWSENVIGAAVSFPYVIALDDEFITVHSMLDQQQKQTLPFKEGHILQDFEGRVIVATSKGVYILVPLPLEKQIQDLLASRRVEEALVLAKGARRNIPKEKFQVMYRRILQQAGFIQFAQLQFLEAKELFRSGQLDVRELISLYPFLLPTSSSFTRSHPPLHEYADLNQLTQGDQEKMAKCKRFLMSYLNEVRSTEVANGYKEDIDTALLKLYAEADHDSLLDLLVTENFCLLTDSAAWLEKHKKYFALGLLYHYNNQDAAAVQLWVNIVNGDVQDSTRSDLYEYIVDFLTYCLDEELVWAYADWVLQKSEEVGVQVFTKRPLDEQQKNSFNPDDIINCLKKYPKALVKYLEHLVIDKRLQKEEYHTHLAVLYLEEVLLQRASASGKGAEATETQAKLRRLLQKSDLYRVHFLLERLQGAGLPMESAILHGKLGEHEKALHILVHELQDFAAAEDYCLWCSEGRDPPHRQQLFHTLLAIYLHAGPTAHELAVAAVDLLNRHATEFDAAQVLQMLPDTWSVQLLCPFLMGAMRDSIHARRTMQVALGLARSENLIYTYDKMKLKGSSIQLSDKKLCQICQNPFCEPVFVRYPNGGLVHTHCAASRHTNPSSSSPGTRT
inactive: [1] -0.058 | [2] -0.001 | [3] 0.138 | [4] 0.061 | Nexturastat A 0.107 | vemurafenib -0.055 | [5] -0.003 | [6] 0.038 | givinostat 0.092 | barasertib 0.01

SPPL2B (UniProt Q8TCT7)
inactive: [1] -0.097 | [2] 0.004 | [3] 0.089 | [4] 0.041 | Nexturastat A 0.029 | vemurafenib -0.05 | [5] -0.018 | [6] 0.021 | givinostat 0.048 | barasertib 0

SRPRB (UniProt Q9Y5M8)
Sequence of UniProt Q9Y5M8 (Q9Y5M8 whole entry, looked up): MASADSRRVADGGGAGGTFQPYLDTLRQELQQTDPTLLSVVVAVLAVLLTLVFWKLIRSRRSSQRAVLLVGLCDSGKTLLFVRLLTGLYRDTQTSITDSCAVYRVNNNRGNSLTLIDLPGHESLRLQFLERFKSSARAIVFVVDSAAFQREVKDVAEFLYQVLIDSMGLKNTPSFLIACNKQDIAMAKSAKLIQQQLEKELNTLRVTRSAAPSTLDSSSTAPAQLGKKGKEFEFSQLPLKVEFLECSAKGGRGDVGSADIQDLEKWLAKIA
inactive: [1] 0.096 | [2] -0.051 | [3] 0.025 | [4] 0.092 | Nexturastat A -0.035 | vemurafenib 0.061 | [5] 0.073 | [6] 0.035 | givinostat -0.127 | barasertib 0.027

STARD9 (UniProt Q9P2P6)
inactive: [1] -0.29 | [2] 0.01 | [3] -0.07 | [4] -0.048 | Nexturastat A 0.144 | vemurafenib -0.161 | [5] 0.029 | [6] -0.035 | givinostat -0.046 | barasertib -0.017

SRSF11 (UniProt Q05519)
inactive: [1] -0.029 | [2] -0.058 | [3] 0.009 | [4] 0.032 | Nexturastat A -0.022 | vemurafenib 0.007 | [5] 0.087 | [6] 0.053 | givinostat 0.059 | barasertib 0.023

SRPRA (UniProt P08240)
inactive: [1] 0.089 | [2] -0.06 | [3] 0.018 | [4] 0.047 | Nexturastat A 0 | vemurafenib 0.038 | [5] 0.069 | [6] 0.001 | givinostat 0.018 | barasertib 0.04

SLC9A6 isoform 2 (UniProt Q92581)
inactive: [1] -0.035 | [2] 0.024 | [3] -0.002 | [4] -0.012 | Nexturastat A -0.061 | vemurafenib 0.024 | [5] 0 | [6] -0.063 | givinostat -0.01 | barasertib 0.018

SNRPB2 (UniProt P08579)
inactive: [1] -0.016 | [2] 0.007 | [3] -0.026 | [4] -0.014 | Nexturastat A -0.015 | vemurafenib -0.036 | [5] -0.042 | [6] -0.048 | givinostat -0.051 | barasertib -0.056

SMARCA5 (UniProt O60264)
Sequence of UniProt O60264 (O60264 whole entry, looked up): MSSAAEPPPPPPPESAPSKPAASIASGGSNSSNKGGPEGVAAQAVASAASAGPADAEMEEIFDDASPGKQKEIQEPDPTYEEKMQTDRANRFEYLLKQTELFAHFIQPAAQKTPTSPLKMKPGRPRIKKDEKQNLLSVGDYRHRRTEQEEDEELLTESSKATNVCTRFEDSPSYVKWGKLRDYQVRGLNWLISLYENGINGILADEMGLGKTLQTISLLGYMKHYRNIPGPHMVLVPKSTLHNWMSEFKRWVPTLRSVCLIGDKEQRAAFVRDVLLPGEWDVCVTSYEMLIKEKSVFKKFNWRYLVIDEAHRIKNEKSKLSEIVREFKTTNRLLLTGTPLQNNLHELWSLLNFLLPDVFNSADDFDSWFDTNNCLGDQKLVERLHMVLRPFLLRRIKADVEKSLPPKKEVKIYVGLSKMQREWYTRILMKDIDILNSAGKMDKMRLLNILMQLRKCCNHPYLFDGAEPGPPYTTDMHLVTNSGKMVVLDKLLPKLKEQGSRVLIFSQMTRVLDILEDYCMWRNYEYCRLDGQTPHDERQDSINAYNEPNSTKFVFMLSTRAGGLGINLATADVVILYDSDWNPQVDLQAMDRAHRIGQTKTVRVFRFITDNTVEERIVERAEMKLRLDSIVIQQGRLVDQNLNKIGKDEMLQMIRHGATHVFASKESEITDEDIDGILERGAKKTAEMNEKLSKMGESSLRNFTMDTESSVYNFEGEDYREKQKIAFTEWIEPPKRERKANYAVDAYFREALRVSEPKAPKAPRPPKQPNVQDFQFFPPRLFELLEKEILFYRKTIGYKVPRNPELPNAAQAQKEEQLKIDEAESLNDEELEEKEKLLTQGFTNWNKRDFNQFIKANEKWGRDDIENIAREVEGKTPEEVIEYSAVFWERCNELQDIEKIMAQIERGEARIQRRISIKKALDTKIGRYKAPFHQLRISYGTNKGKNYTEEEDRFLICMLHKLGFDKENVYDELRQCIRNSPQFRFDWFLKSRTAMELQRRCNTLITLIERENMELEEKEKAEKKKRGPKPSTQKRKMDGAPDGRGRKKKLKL
inactive: [1] 0.042 | [2] -0.041 | [3] 0.038 | [4] 0.014 | Nexturastat A 0.107 | vemurafenib 0.085 | [5] 0.129 | [6] 0.032 | givinostat 0.149 | barasertib 0.109

SLC25A39 (UniProt Q9BZJ4)
inactive: [1] -0.029 | [2] 0.011 | [3] 0.207 | [4] 0.129 | Nexturastat A -0.037 | vemurafenib -0.019 | [5] -0.048 | [6] -0.133 | givinostat -0.092 | barasertib 0.088
